Source: PubChem
TIM10 inh – TIM10 yeast growth inhibition; S. cerevisiae TIM10 strain growth, BacTiter-Glo luminescence, 24 h; inhibition, % at 10 µM; hit rate 1.4% among 330,000; AID 463195;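 active means inhibition of 40% or more at the single tested concentration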;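 further: wild-type TIM10 isogenic control strain grown at permissive 25 °C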
PfHsp90 set2 – growth inhibition of yeast expressing Plasmodium Hsp90 | S. cerevisiae expressing PfHsp90, BacTiter-Glo ATP, 48 h; yeast lacking PDR1 and PDR3 efflux regulators | inhibition, % at 9.4 µM | hit rate 0.32% among 310,000;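 active means every replicate shows inhibition above about 80%, whatever the replicate mean, limit read from the data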;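 further: 0% = DMSO neutral controls and 100% = 20 µM radicicol positive controls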
NALP3 yeast inh – NALP3 inhibition in yeast | hit rate 0.39% among 330,000 | AID 2825 | inhibition, % at 10 µM | Yeast reconstituted NLRP3/ASC/caspase-1, beta-gal luminescence, 24 h;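 active means inhibition of 50% or more; inactive means inhibition below 50%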;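 further: plate controls were induced DMSO wells for no effect and uninduced yeast grown without galactose for full effect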
tim23-1 inh – growth inhibitors of tim23-1 mutant yeast; S. cerevisiae tim23-1 growth, BacTiter-Glo luminescence, 24 h; inhibition, % at 20 µM; hit rate 1.3% among 330,000; AID 463212;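 active means growth inhibition of the mutant yeast at or above 50%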;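 further: temperature-sensitive mutant grown at 25 °C; plate controls were DMSO-treated mutant yeast for no effect and medium wells lacking yeast for full effect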
SKKanGAS inh – blocks kanamycin growth of S. pyogenes SKKanGAS strain; AID 1662; hit rate 1.3% among 300,000; BacTiter-Glo, 6 h; inhibition, % at 7.5 µM;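 active means mean replicate score, as percent of positive control median, at least 50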;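 further: strain carries kanamycin resistance gene driven by streptokinase promoter and grows in 40 µg/ml kanamycin; loss of luminescence reflects streptokinase promoter inhibition or plain growth inhibition; 0% = median of DMSO wells and 100% = positive control at its reference dose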
tim10-1 inh – tim10-1 yeast growth inhibition; S. cerevisiae tim10-1 ts strain growth, BacTiter-Glo, 24 h; AID 463190; hit rate 2.2% among 330,000; inhibition, % at 20 µM;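 active means inhibition of at least 40%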;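 further: mutant grown at 25 °C; 0% = DMSO wells with yeast and 100% = wells holding no yeast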
tim10-1 confirm – tim10-1 yeast growth inhibition, confirmed | inhibition, % at 20 µM | hit rate 56% among 7,400 | S. cerevisiae tim10-1 ts strain growth, BacTiter-Glo, 24 h | shares compounds with tim10-1 inh;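 active means inhibition of yeast growth at or above a set limit in either of two repeat tests at 20 µM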;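 further: tim10-1 mutant grown at permissive 25 °C to find synthetic lethal compounds; 0% = DMSO yeast wells and 100% = medium wells without yeast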
TIM10 conf – TIM10 yeast growth inhibition, confirmed | shares compounds with TIM10 inh | inhibition, % at 10 µM | S. cerevisiae tim10 strain growth, BacTiter-Glo luminescence, 24 h | hit rate 63% among 4,600;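 active means inhibition of yeast growth at or above a set limit in either of two replicates at 10 µM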;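 further: this counterscreen used the strain with wild-type TIM10; 0% = yeast with DMSO and 100% = medium wells lacking yeast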
Starred values were filed as active, the others as inactive; x = not tested or not shown. Most compounds without a hit are left out; they make up all but 4.6% or so of the library.

SMILES | TIM10 inh | PfHsp90 set2 | NALP3 yeast inh | tim23-1 inh | SKKanGAS inh | tim10-1 inh | tim10-1 confirm | TIM10 conf
O=C(Nc1ccc(-c2nc3ccc(NC(=O)c4cccs4)cc3[nH]2)cc1)c1cccs1 | -26 | -17 | -1 | -18 | 0 | -32 | x | x
COc1ccc(/C=C2\CCC(C3CCCC3)C2=O)cc1Cn1cccn1 (configuration not stated) | 18 | 19 | 27 | 31 | 2 | 26 | x | x
O=C(NCCOc1ccccc1Cl)c1ccc2c(c1)S(=O)(=O)c1cc(Cl)ccc1C2=O | -9 | 17 | 18 | 7 | x | -7 | x | x
O=C(CSCc1ccccc1Cl)Nc1ccc2c(c1)OCCO2 | 48* | -10 | 24 | 44 | 2 | 44* | 36* | 8
COc1ccccc1OCC(=O)Nc1ccncc1 | -2 | 23 | -1 | -5 | 8 | -12 | x | x
Cc1ccc(Cl)cc1NC(=S)NCCCSC1CCCCC1 | 42* | -4 | 12 | 39 | 7 | 42* | 26 | 13
CCOC(=O)N1CCN(S(=O)(=O)c2ccc(C(=O)NNc3nc4c(C)cccc4s3)cc2)CC1 | -49 | -3 | 9 | 9 | 22 | -10 | x | x
S=C(NCc1ccco1)Nc1cc(Cl)c(Cl)cc1Cl | 42* | -12 | 27 | 43 | 7 | 44* | 28 | -21
Clc1ccc(CNc2nc(CN3CCOCC3)nc3scc(-c4ccccc4)c23)cc1 | 51* | 5 | 14 | 45 | -14 | 48* | 46* | -12
N/C(=N\OC(=O)c1ccc(Cl)c(Cl)c1)c1cccnc1 | 72* | 1 | -14 | 5 | 0 | 60* | 47* | 76*
CC1(C)CC(=O)C2=C(C1)Nc1ccccc1N=C2 | 41* | x | 4 | 46 | 5 | 49* | 44* | 34*
Cc1c(OC(=O)CNC(=O)OC(C)(C)C)ccc2c3c(c(=O)oc12)CCC3 | 45* | 4 | -9 | 41 | x | 49* | 39* | 47*
COc1ccc(Br)cc1/C=N/Nc1cccc(C(=O)O)c1 | 1 | -13 | -1 | 25 | 7 | 6 | x | x
CCC(=O)Nc1nc2ccc(NC(C)=O)cc2s1 | 15 | 10 | 7 | 11 | -5 | 15 | x | x
Cc1ccc(CS(=O)(=O)c2ccc(C(=O)N3CCCCC3)cc2[N+](=O)[O-])cc1 | 19 | -31 | 24 | 24 | -2 | 24 | x | x
CS(=O)(=O)Nc1ccc(C(=O)Nc2ccc(S(=O)(=O)N3CCCC3)cc2)cc1 | 8 | 14 | 19 | 14 | 3 | 25 | x | x
COc1ccccc1C(CC(=O)O)NS(=O)(=O)c1ccc2c(c1)N(C(C)=O)CC(C)O2 (configuration not stated) | -2 | -20 | -5 | 5 | 6 | -19 | x | x
Cc1ccccc1CS(=O)(=O)c1nnc([C@H](Cc2ccccc2)NC(=O)OC(C)(C)C)o1 | 68* | 109* | 24 | 33 | 17 | 72* | 51* | 50*
Cc1cc(C)c(S(=O)(=O)N(CC(=O)N2CCCC2)C2CCCCC2)c(C)c1 | 43* | x | -1 | 48 | 16 | 40* | 23 | 14
O=C(NC1=NCCS1)c1sc2cc(Cl)cc(Cl)c2c1Cl | 45* | 0 | 27 | 43 | -9 | 50* | 25 | 6
CSc1cccc(NC(=O)CCS(=O)(=O)c2cccc3nonc23)c1 | 5 | -7 | 23 | 5 | -1 | -5 | x | x
CC(C)(C)c1cc(OC(=O)c2ccccc2F)ccc1O | 48* | -19 | 4 | 36 | 9 | 45* | 24 | 43*
COc1ccccc1N1CCN(C(=O)c2cc(-c3ccc(Cl)cc3)on2)CC1 | 48* | 9 | -2 | 33 | 8 | 47* | 32* | 30*
Cc1ccc(N2CSC3=C(C#N)C(c4cccs4)CC(=O)N3C2)cc1 (configuration not stated) | 0 | -15 | 18 | 16 | 11 | 40* | 0 | x
O=C(Nc1ncc2c(n1)-c1ccccc1CC2)c1cccc(Cl)c1 | 44* | -3 | -5 | 40 | -14 | 49* | 43* | 23
SMILES | TIM10 inh | PfHsp90 set2 | NALP3 yeast inh | tim23-1 inh | SKKanGAS inh | tim10-1 inh | tim10-1 confirm | TIM10 conf
Cc1c(F)cccc1NC(=O)CCCCCC1NC(=O)NC1C (configuration not stated) | -9 | x | -7 | 8 | -4 | 5 | x | x
CCOc1ccccc1NC(=O)CSc1nc(=O)n(CCCN2CCOCC2)c2c1CCCC2 | 3 | -1 | 19 | 12 | -1 | 7 | x | x
Cc1nn(-c2ccccc2)c(Cl)c1/C=C/C(=O)c1ccccc1 | 46* | -16 | 2 | -4 | 10 | 41* | 48* | 40*
O=S(=O)(NCCSc1ccc(Cl)cc1)c1ccc(F)cc1 | 41* | -17 | 24 | 31 | 4 | 44* | 35* | 12
CCS(=O)(=O)c1ccc2oc(Nc3cc(C)cc(C)c3)nc2c1 | 43* | -14 | -43 | 43 | -14 | 47* | 37* | 37*
Cc1ccc2c(c1)C(=O)N1[C@H]3c4cc(Cl)ccc4OC[C@@H]3[C@H](c3ccccc3)[C@]1(C)C(=O)N2 | 6 | -79 | -3 | 37 | x | 21 | x | x
COC(=O)C1=C(C)N(Cc2cccnc2)C(=O)/C1=C\c1sccc1C | -4 | -29 | 12 | 36 | -16 | 4 | x | x
CCn1nc(C)cc1-c1nnc(Sc2ncc([N+](=O)[O-])s2)n1C | 50* | -31 | 24 | 8 | 51* | 66* | 72* | 55*
CC(=O)Nc1ccc(C(=O)OCc2ccc(Cl)cc2)cc1 | 50* | -29 | 32 | 28 | -4 | 49* | 48* | 35*
COc1ccc(/C=C2\CCc3ccccc3C2=O)cc1Cn1cccn1 | 42* | x | 34 | 36 | 0 | 43* | 40* | 13
Cc1cccc(NC(=S)N/N=C/c2ccc3c(c2)OCO3)c1 | 47* | -25 | -24 | 45 | -4 | 42* | 29 | 25
Cc1cc(=O)n2[nH]cc(-c3ccccc3)c2n1 | -12 | 14 | 7 | -2 | -1 | -31 | x | x
COc1ccccc1-n1c(SCC(=O)c2ccc(O)cc2O)nc2cc([N+](=O)[O-])ccc21 | 4 | -43 | 17 | 39 | -8 | 41* | 29 | x
O=C(c1ccc([N+](=O)[O-])s1)N1CCN(c2ccccn2)CC1 | 44* | -4 | 4 | 46 | 6 | 49* | 48* | 43*
N#Cc1cn(-c2ccccc2)nc1-c1ccc2c(c1)OCCO2 | 7 | -12 | 5 | 2 | 0 | 16 | x | x
COc1ccccc1NC(=O)CN1CCN(CC(=O)Nc2ccc(Cl)c(C(F)(F)F)c2)CC1 | x | 20 | x | x | x | x | x | x
